19 compounds from PubChem BioAssay can be followed below.

Unmarked numbers belong to inactive results. For some assays here: Measured potencies and affinities stand elsewhere. Activity calls are given as the source filed them. Unless noted, how the calls were made is not given here.

Assay [1] is described as follows: antimalarial activity against Dd2 strain (AID 2302;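 active means growth inhibition above 50% at the single 2 µM test dose, taken to imply half-maximal potency below 2 µM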;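 further: 0% = DMSO untreated growth and 100% = chloroquine plus artemisinin killed control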). Particulars: P. falciparum Dd2 in RBCs, LDH growth readout, 72 h; at 2 µM; hits give high values.
The nature of assay [2]: human hepatoma cell viability loss – ATP luminescence, cytotoxicity control for P. falciparum antimalarial project, primary screen (AID 2303;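 active means inhibition above 50%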;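 further: 0% = DMSO wells and 100% = digitonin-killed cells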). Particulars: HepG2 viability, 24-48 h, at 10 µM, hits give high values.
The target in assay [3] is L-lactate dehydrogenase (Plasmodium falciparum (isolate CDC / Honduras)) (UniProt Q27743). In words: PfLDH activity inhibition – cell lysate, 3D7 strain, counter-screen for P. falciparum growth inhibition project (AID 2304).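 Further: 0% = vehicle and 100% = reference inhibitor.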 Particulars: P. falciparum 3D7 crude extract, LDH APAD/NBT absorbance; at 2 µM; hits give high values.
The nature of assay [4]: inhibition of 3D7 malaria parasite growth – strain 3D7 (AID 2306).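 Further: 0% = DMSO wells and 100% = chloroquine plus artemisinin control wells.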 Particulars: P. falciparum 3D7 erythrocytic growth, LDH absorbance, 72 h; at 2 µM; hits give high values.
Assay [5] deals with Calcium-dependent protein kinase 1 (Plasmodium falciparum (isolate 3D7)) (UniProt P62344). Kind of assay: PfCDPK1 kinase inhibitors, biochemical, TCAMS library (AID 1159585; cut-off not given, nearly all actives have IC50 up to about 0.98 µM;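 further: inhibitors leave more ATP so luminescence rises with inhibition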). Particulars: recombinant PfCDPK1, Kinase-Glo ATP depletion luminescence. On the technique in general: Kinase-Glo reads ATP consumption through a luciferase reaction.
The target of assay [6] is Plasmodium falciparum protein kinase 6 (PK6, PF3D7_1337100) (UniProt Q8IDW1). Kind of assay: PfPK6 kinase inhibitors, biochemical, TCAMS library (AID 1159586). Particulars: recombinant PfPK6, Kinase-Glo ATP depletion luminescence.
Assay [7] deals with Protein kinase 7 (PK7), Plasmodium falciparum 3D7 (PF3D7_0213400) (UniProt Q7YTF7). Kind of assay: inhibition of Plasmodium PK7 catalytic activity – biochemical, TCAMS antimalarial set, Kinase-Glo luminescence (AID 1159587). Particulars: recombinant PfPK7, Kinase-Glo ATP depletion luminescence.
Assay [8] deals with Calcium-dependent protein kinase 4 (Plasmodium falciparum (isolate 3D7)) (UniProt Q8IBS5). Kind of assay: PfCDPK4 kinase inhibitors, biochemical, TCAMS library (AID 1159588; cut-off not given, nearly all actives have IC50 up to about 0.91 µM). Particulars: recombinant PfCDPK4, Kinase-Glo ATP depletion luminescence.
Chain of Calcium-dependent protein kinase 4 (Plasmodium falciparum (isolate 3D7)) (Q8IBS5 whole entry, looked up): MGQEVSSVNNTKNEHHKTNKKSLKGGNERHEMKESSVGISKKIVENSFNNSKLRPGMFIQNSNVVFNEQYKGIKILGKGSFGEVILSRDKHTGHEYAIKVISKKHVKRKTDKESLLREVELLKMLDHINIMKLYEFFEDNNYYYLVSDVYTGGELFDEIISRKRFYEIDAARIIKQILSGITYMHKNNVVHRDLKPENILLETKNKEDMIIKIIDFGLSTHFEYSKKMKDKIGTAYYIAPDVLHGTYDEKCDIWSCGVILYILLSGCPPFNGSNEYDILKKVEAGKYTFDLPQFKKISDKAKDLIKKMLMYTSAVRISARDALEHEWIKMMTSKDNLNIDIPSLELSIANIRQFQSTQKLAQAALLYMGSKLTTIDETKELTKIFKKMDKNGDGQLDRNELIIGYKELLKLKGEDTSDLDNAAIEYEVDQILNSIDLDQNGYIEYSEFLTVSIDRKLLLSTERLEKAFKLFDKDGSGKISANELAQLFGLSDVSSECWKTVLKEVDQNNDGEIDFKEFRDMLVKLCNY

Chain of L-lactate dehydrogenase (Plasmodium falciparum (isolate CDC / Honduras)) (Q27743 whole entry, looked up): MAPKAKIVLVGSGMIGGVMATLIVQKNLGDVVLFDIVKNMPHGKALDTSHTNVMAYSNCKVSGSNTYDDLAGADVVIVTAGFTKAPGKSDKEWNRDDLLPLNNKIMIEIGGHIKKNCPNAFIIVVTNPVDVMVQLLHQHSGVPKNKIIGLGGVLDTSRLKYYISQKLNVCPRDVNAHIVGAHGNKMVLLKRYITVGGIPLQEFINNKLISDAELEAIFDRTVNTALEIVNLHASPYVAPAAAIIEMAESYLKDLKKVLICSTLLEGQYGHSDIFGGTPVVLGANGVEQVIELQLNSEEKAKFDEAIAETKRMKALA
Chain of Protein kinase 7 (PK7), Plasmodium falciparum 3D7 (PF3D7_0213400) (Q7YTF7 1-343): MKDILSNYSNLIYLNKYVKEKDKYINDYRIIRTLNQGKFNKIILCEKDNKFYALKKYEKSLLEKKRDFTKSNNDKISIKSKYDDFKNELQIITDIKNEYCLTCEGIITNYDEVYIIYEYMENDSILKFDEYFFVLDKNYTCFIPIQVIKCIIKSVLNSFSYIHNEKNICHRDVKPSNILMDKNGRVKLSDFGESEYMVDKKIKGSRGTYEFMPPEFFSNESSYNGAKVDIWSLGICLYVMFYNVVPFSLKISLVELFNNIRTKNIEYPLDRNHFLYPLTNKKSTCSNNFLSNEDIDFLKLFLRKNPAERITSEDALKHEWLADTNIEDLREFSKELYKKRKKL
Chain of Calcium-dependent protein kinase 1 (Plasmodium falciparum (isolate 3D7)) (P62344 whole entry, looked up): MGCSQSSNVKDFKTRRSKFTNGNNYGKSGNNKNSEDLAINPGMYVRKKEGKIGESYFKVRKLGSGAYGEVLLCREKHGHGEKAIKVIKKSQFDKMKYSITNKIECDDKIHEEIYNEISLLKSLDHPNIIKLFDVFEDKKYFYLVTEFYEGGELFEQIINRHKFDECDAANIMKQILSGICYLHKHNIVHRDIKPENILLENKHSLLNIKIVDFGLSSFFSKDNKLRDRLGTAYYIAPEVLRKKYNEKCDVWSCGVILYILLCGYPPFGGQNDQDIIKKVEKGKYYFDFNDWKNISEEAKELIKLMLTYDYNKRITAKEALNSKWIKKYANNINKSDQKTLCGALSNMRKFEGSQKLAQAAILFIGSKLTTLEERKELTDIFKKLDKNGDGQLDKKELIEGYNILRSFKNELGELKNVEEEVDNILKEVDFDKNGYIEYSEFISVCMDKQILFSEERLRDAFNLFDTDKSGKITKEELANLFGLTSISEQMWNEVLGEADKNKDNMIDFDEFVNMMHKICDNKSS
Chain of Plasmodium falciparum protein kinase 6 (PK6, PF3D7_1337100) (Q8IDW1 1-305): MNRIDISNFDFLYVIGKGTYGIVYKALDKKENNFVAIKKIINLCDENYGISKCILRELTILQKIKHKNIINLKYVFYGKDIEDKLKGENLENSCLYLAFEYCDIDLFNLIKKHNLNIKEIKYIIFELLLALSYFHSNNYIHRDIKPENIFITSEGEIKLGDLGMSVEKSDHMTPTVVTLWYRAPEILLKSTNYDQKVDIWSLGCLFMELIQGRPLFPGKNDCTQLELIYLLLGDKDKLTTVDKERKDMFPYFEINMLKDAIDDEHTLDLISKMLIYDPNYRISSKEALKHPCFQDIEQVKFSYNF

In general, inhibition refers to the change of the read-out against control, counted positive when it falls. As for `CCCc1c(C(=O)NC2CCC(CN3CCC(c4c[nH]c5ccccc45)CC3)CC2)cnn1-c1c(Cl)cc(Cl)cc1Cl` (configuration not stated), the growth inhibition in assay [1] was 49%; in assay [4], 100% (active). The figures for the inhibition in assay [2] and in assay [3] were 41% and -5%, respectively. Also, the outcome in assay [5], in assay [6], in assay [7] and in assay [8] was inactive.
For the compound `O=C(/C=C/c1ccc(Cl)c(Cl)c1)N1CCC(CN2CCC(c3c[nH]c4cc(C(F)(F)F)ccc34)CC2)CC1`, the growth inhibition is 38% in assay [1] and 99% (active) in assay [4]. For the same compound, the inhibition was 6% in assay [2] and -5% in assay [3]. In addition, the outcome in assay [5], in assay [6], in assay [7] and in assay [8] was inactive.
With `COc1ccc(C(=O)[C@H]2C[C@@H]2CN2CC=C(c3c[nH]c4ccc(OC)nc34)CC2)cc1`, the values for the growth inhibition in assay [1] and in assay [4] were 91% (active) and 98% (active), respectively. For the same compound, the inhibition in assay [2] was 8%; in assay [3], -3%. In addition, the outcome in assay [5], in assay [6], in assay [7] and in assay [8] was inactive.
As for `C#CCN1CCC2=C(C1)c1c(O)cc(C(C)CCCc3ccc(F)cc3)cc1OC2(C)C` (configuration not stated), the growth inhibition in assay [1] is 90% (active); in assay [4], 98% (active). The results for the inhibition in assay [2] and in assay [3] were 1% and 5%, respectively. In addition, the outcome in assay [5], in assay [6], in assay [7] and in assay [8] was inactive.
As for `COc1cc(C=CC(=O)N2CCC(CN3CCC(c4c[nH]c5ccccc45)CC3)CC2)cc(OC)c1`, the growth inhibition in assay [1] is 8%; in assay [4], 95% (active). Besides, the figures for the inhibition in assay [2] and in assay [3] were 19% and 4%, respectively. The outcome in assay [5], in assay [6], in assay [7] and in assay [8] was inactive.
Regarding `CC[C@H]1CN2CC[C@H]1C[C@H]2[C@H](O)c1cc(Cl)nc2ccc(OC)cc12`, the results for the growth inhibition in assay [1] and in assay [4] were 92% (active) and 101% (active), respectively. Besides, the inhibition in assay [2] is 0%; in assay [3], 2%. Besides, the result in assay [5], in assay [6], in assay [7] and in assay [8] was inactive.
As for `CC[C@H]1CN2CC[C@@H]1C[C@H]2[C@H](O)c1cc(N2CCC(O)(c3ccccc3)CC2)nc2ccc(OC)cc12`, the growth inhibition is 98% (active) in assay [1] and 101% (active) in assay [4]. Besides, the values for the inhibition in assay [2] and in assay [3] were 14% and -2%, respectively. Moreover, the result in assay [5], in assay [6], in assay [7] and in assay [8] was inactive.
`CC[C@H]1CN2CC[C@H]1C[C@H]2[C@H](O)c1cc(N2CCC3CCCCC3C2)nc2ccc(OC)cc12` (some centres not stated): the growth inhibition in assay [1] is 99% (active); in assay [4], 100% (active). Moreover, the inhibition in assay [2] is 50% (active); in assay [3], -4%. Also, the result in assay [5], in assay [6], in assay [7] and in assay [8] was inactive.
In the case of `O=C(/C=C/c1ccc(Cl)c(Cl)c1)N1CCC(CN2CCC(c3cn(CC(=O)N4CCCCC4)c4ccccc34)CC2)CC1`, the growth inhibition in assay [1] was 65% (active); in assay [4], 100% (active). The values for the inhibition in assay [2] and in assay [3] were 52% (active) and -2%, respectively. Moreover, the result in assay [5], in assay [6], in assay [7] and in assay [8] was inactive.
In the case of `CCCC(=O)c1c(O)c2ccccc2oc1=O`, the growth inhibition was 1% in assay [1] and 93% (active) in assay [4]. The inhibition in assay [2] is 11%; in assay [3], -5%. Also, the outcome in assay [5], in assay [6], in assay [7] and in assay [8] was inactive.
As for `COc1ccc(O)c(CN2CCN(c3cc(C)ccc3C)CC2)c1`, the growth inhibition was 86% (active) in assay [1] and 90% (active) in assay [4]. In addition, the inhibition in assay [2] is 7%; in assay [3], 2%. The outcome in assay [5], in assay [6], in assay [7] and in assay [8] was inactive.
With `CNCCCCCCOc1ccc(CC(C)NCC(O)c2cccc(C(F)(F)F)c2)cc1` (configuration not stated), the growth inhibition is 79% (active) in assay [1] and 101% (active) in assay [4]. In addition, the values for the inhibition in assay [2] and in assay [3] were 99% (active) and 3%, respectively. For the same compound, the outcome in assay [5], in assay [6], in assay [7] and in assay [8] was inactive.
`COCCSc1ccc(CC(C)NCC(O)c2cccc(Cl)c2)cc1` (configuration not stated): the growth inhibition in assay [1] is 73% (active); in assay [4], 97% (active). Besides, the inhibition was 2% in assay [2] and -1% in assay [3]. Moreover, the result in assay [5], in assay [6], in assay [7] and in assay [8] was inactive.
In the case of `NCC(=O)c1cc2c(cc1N)OCCO2`, the growth inhibition in assay [1] is 42%; in assay [4], 89% (active). For the same compound, the inhibition in assay [2] is 64% (active); in assay [3] it was 0%. For the same compound, the result in assay [5], in assay [6], in assay [7] and in assay [8] was inactive.
Consider `CCCCCSc1cc(O)c(C(CNC)C(C)C)cc1OC` (configuration not stated), for which the growth inhibition is 99% (active) in assay [1] and 100% (active) in assay [4]. Also, the inhibition in assay [2] was 5%; in assay [3], -4%. Besides, the outcome in assay [5], in assay [6], in assay [7] and in assay [8] was inactive.
Consider `CC[C@H]1CN2CC[C@@H]1C[C@H]2[C@H](O)c1cc(N2CCC(c3ccccc3)CC2)nc2ccc(OC)cc12`, for which the growth inhibition in assay [1] is 98% (active); in assay [4], 99% (active). The inhibition in assay [2] was 45%; in assay [3], -5%. Further, the outcome in assay [5], in assay [6], in assay [7] and in assay [8] was inactive.
On to `CCCCCc1cc(O)c2c(c1)OC(C)(C)c1ccncc1-2`, for which the growth inhibition in assay [1] was 57% (active); in assay [4], 99% (active). The inhibition in assay [2] was -5%; in assay [3], -1%. Moreover, the outcome in assay [5], in assay [6], in assay [7] and in assay [8] was inactive.
Regarding `CCCCCCCCNCC(O)c1ccc(Cl)c(Cl)c1` (configuration not stated), the growth inhibition was 87% (active) in assay [1] and 99% (active) in assay [4]. For the same compound, the inhibition in assay [2] is -4%; in assay [3] it was -3%. Moreover, the outcome in assay [5], in assay [6], in assay [7] and in assay [8] was inactive.
For `Cc1cccc2[nH]cc(C3CCN(CC4CCC(NC(=O)/C=C/c5ccc(Cl)c(Cl)c5)CC4)CC3)c12` (configuration not stated), the values for the growth inhibition in assay [1] and in assay [4] were 97% (active) and 101% (active), respectively. The figures for the inhibition in assay [2] and in assay [3] were 88% (active) and -4%, respectively. Besides, the result in assay [5], in assay [6], in assay [7] and in assay [8] was inactive.
